Screening data (PubChem)
This is a sample that favours compounds with a hit; in the whole collection about 7.5% have one here.
FLuc counter: counter-screen for miR-21 project: firefly luciferase inhibitors or activators; purified FLuc, Km substrates, luminescence inhibition; Potency, µM (doses to about 57.5 µM), for the others: top-dose activity change, negative = inhibition, hits mostly inhibitors; 360,000 tested, 6.9% active; AID 588342;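 also: plate controls were vehicle for no effect and reference inhibitor for full effect; nearly all actives have a fitted effect of over 55% in size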
Target sequence (P08659 whole entry, looked up): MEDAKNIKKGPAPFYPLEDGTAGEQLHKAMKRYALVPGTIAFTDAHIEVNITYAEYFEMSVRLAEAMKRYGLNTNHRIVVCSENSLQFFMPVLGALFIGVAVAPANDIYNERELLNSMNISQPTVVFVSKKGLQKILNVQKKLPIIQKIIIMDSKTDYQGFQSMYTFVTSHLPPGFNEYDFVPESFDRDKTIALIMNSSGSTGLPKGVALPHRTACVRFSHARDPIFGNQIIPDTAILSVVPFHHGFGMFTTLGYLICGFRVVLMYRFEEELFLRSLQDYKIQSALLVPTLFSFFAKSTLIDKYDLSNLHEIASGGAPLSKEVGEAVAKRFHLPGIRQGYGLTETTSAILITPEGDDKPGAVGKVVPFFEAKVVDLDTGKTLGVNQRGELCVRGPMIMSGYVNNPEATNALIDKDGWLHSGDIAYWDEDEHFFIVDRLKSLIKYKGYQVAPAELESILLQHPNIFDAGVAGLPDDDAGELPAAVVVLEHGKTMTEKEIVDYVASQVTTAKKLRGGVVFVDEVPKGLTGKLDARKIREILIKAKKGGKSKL
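Purified P. pyralis luciferase (10nM final) with 10uM D-luciferin and 10uM ATP (Km levels) in 50mM Tris acetate pH 7.5, 10mM Mg acetate, 0.01% Tween-20, 0.05% BSA; qHTS 6-point titration, ~60 µM downward; luminescence read.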
NPC1 prom act: activates the NPC1 promoter; Huh7 NPC1 promoter luciferase reporter, 24 h; Potency, µM (titrated, usually from 9.22 µM), inactives show top-dose activation, most hits filed as activators; 320,000 tested, 2.4% active; also: % of control where 0% means no effect; nearly all actives have a fitted effect of over 60% in size
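Compounds in DMSO were transferred onto Huh7 NPC1-luciferase reporter cells pre-incubated 2 h; after 24 h at 37 °C, Amplite reagent was dispensed and luminescence recorded 10 min later.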
Luc counter: Kinase-Glo luciferase inhibition (counter-screen); Kinase-Glo luciferase, ATP luminescence, 8 min; Potency, µM (highest dose often 38.3 µM), for inactives: at the top dose activity change, negative = inhibition, hits mostly inhibitors; 200,000 tested, 0.28% active; AID 1379; also: % is scaled to controls: 0 for no effect and ±100 for the full control effect; nearly all actives have a fitted effect of over 60% in size
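Luminescence was the read-out, taken after 8-minute incubation at ambient temperature. Luciferase turned over luciferin with 10 uM ATP in imidazole pH 7.2 buffer containing KCl, MgCl2, Tween 20 and BSA.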
Rab9 prom act: activators of Rab9 promoter | 320,000 tested, 2.8% active | AID 485297 | Huh7 Rab9 promoter-luciferase reporter, luminescence, 24 h | Potency, µM (series often up to 9.22 µM), without a hit: at the highest dose activation, negative = inhibition, actives largely listed as activators; also: % of control where 0% means no effect; nearly all actives have a fitted effect of over 60% in size
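Luminescence from Amplite-detected luciferase (10 minutes, ambient) reports Rab9 promoter activation. Before that, stable Rab9-luciferase Huh7 cells (1500/well, reduced-serum OP-MEM I plus 10% FBS) were exposed to compound for 24 hours at 37C.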
ELG1 genotoxic: genotoxicity induction in ELG1-luciferase HEK293T cells; HEK293T ELG1-luciferase reporter, luminescence, 16 h; Potency, µM (doses to about 46 µM), inactives show top-dose activity change, positive = activation, hits mostly activators; 330,000 tested, 1.3% active; also: % of control where 0% means no effect; nearly all actives have a fitted effect of over 60% in size
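Screening used a luciferase reporter fused to human ELG1 in HEK293T cells. Luminescence was read on a CCD plate imager after 16 hr exposure and 30 min ONE-Glo incubation.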
SMN2 splice enh: SMN2 splice variant enhancement. Potency, µM (titrated, usually from 46.1 µM), inactives show at the highest dose activity change, positive = activation, hits mostly activators. HEK293 SMN2-luciferase splicing reporter, luminescence, 30-36 h. 210,000 tested, 2.8% active. AID 1458; also: % of control where 0% means no effect; nearly all actives have a fitted effect of over 55% in size
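HEK293 cells carry an SMN2 […]–luciferase reporter in which exon 7 inclusion puts luciferase in frame. Cells were plated 10-12 h before compound addition, then incubated 30-36 h at 37C. ONE-Glo luminescence was read; sodium butyrate at 4.5 mM final served as control.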
The depositor's hits bear a star; ? = inconclusive; nt = no result shown; [ ] = remark or other dose. Calls follow the shape of the dose curve; as a rule, active = well fitted curve in the direction sought with a large enough effect; inconclusive = small, poorly fitted or top-dose-only effect, or another doubt; inactive = no such curve, though single readings can be large; an effect the other way counts as inactive or inconclusive. Potency is read from the fitted curve at half-maximal effect.

SMILES | FLuc counter | NPC1 prom act | Luc counter | Rab9 prom act | ELG1 genotoxic | SMN2 splice enh
Cc1ccc(NC(=O)CC2Nc3ccccc3NC2=O)cc1C (stereo not drawn) | -12.3% | nt | nt | nt | nt | -5.9%
COc1ccc(C2=NN(C(C#N)c3ccc(OC)cc3)C(c3ccccc3)C2)cc1 (stereo not drawn) | 23.9µM* | ? | -3.1% | ? | ? | ?
O=C(Nc1ccccc1C(=O)N/N=C/c1ccncc1)c1ccccc1 | 1.9µM* | ? | 1.78µM* | ? | -13.9% | nt
Cc1[nH]c2ccccc2c1-c1cc(-c2cc(-c3c(C)[nH]c4ccccc34)on2)no1 | nt | nt | -0.2%[7.66 µM] | nt | nt | -4.4%[9.22 µM]
C=CCn1c(SCC(N)=O)nc2scc(-c3ccc(C)o3)c2c1=O | 4.78µM* | ? | 5.5% | 2.51µM* | ? | nt
CCOc1ccc2nc(N3CCCC(C(=O)Nc4ccc(OC)c(Cl)c4)C3)sc2c1 (stereo not drawn) | 3.01µM* | nt | nt | nt | nt | 20µM*
O=C(Nc1ccccc1)C1=C[C@@H](C2CCCCC2)C[C@@H](OCCCCO)O1 | 12µM* | 26.8% | nt | ? | ? | nt
COc1ccc(CCNC(=O)COC(=O)c2ccc(C)s2)cc1 | -5.0% | -0.5% | nt | 0.2% | 1.2% | nt
O=C(Nc1ccccn1)c1sc2cc([N+](=O)[O-])ccc2c1Cl | ? | ? | nt | 1.26µM* | 13.2% | nt
COc1ccccc1N(CC(=O)Nc1ccccc1F)S(C)(=O)=O | 6.1% | nt | nt | nt | nt | -15.0%
COc1cc(OC)cc(C(=O)Nc2ccc(CN3CCCCC3)cc2)c1 | -10.6% | -1.5% | 0.8% | -1.4% | 4.7% | 4.9%
O=C(N/N=C/c1ccsc1)c1cc(-c2ccncc2)nc2ccccc12 | ? | -16.8% | -2.6% | -11.4% | 5.5% | 7.4%
CCOc1ccc(OCc2cccc(C(=O)Nc3ccc(CN4CCCCC4)cc3)c2)cc1 | 6.01µM* | 0.355µM* | -1.8% | 0.447µM* | 1.3µM* | 1.78µM*
CCn1nc(C)c(Br)c1-c1nc(CS(=O)(=O)c2ccc(F)cc2)no1 | -2.7% | -2.8% | nt | 4.0% | -0.3% | nt
CCn1c(O)c(N=Nc2ccc3ccccc3n2)c2ccccc21 | 3.01µM* | 3.16µM* | nt | 1.12µM* | 5.8µM* | nt
Cc1cc(C)nc(S/C=C/C(=O)c2ccccc2F)n1 | 1.51µM* | -9.3% | nt | -10.8% | ? | nt
COc1cccc([C@@H]2Oc3ccc(Br)cc3C(=O)[C@H]2OC(=O)Nc2ccc(OC(F)F)cc2)c1 | nt | nt | -1.4% | nt | nt | 17.0%
COc1ccc(CC(=O)n2nc(-c3ccc(Cl)cc3)nc2NCc2ccco2)cc1 | -2.1% | ? | -5.5% | 3.16µM* | 14.2% | ?
S=c1nc(Cc2ccccc2)[nH]c2ccccc12 | -1.4% | 0.0% | nt | -2.4% | 8.1% | nt
CCOC(=O)c1ccc(NC(=O)c2cc3ccccc3o2)cc1 | 9.53µM* | ? | -9.8% | ? | 15.2% | -15.0%
Cc1ccc2c(c1)cc(C(=O)Nc1ccc(F)cc1F)n2C | -3.3% | nt | nt | nt | nt | nt
CC(C)CNC(=O)COC(=O)c1c2c(nc3ccccc13)/C(=C/c1cccs1)CC2 | 5.36µM* | -29.5% | nt | -7.1% | -11.0% | nt
C/C(=N\NC(=O)c1ccc(Cl)c(Cl)c1)c1ccc(Br)s1 | 0.0% | -9.2% | -0.4% | -8.1% | -0.2% | -46.1%
Cc1nc(-c2cc(-c3nc(-c4ccc(C(F)(F)F)cc4)no3)no2)cs1 | 3.4% | -3.2% | nt | -0.2% | -2.0% | nt
COc1ccc(S(=O)(=O)N2Cc3ccccc3CC2C(=O)Nc2nccs2)cc1 (stereo not drawn) | -13.5% | 17.8% | 4.4% | 5.8% | 12.4% | ?
SMILES | FLuc counter | NPC1 prom act | Luc counter | Rab9 prom act | ELG1 genotoxic | SMN2 splice enh
CCOc1ccc(OCC)c(NC(=O)c2cnc3c(-c4ccccc4)c(C)nn3c2C)c1 | -1.3% | nt | nt | nt | nt | nt
Cc1ccccc1NC(=O)Cn1c(=O)oc2cc(Br)ccc21 | -2.0% | nt | nt | nt | nt | nt
COc1ccc(C(=O)N/N=C/c2sc(=O)n(Cc3cccc(C(=O)O)c3)c2Cl)cc1 | 26.9µM* | 1.1% | nt | 5.3% | 1.0% | nt
COc1ccccc1C(=O)O/N=C(\N)c1ccccc1Cl | ? | 4.0% | 0.9% | ? | ? | 22.4µM*
COc1ccc(Nc2nnc(-c3ccc(O)cc3)c3ccccc23)cc1 | 23.9µM* | -10.3% | 5.3% | -3.9% | ? | 17.0%
Nc1cccc(C#Cc2ccc3c(=O)c4ccccc4oc3c2)c1 | ? | 18.1% | nt | 0.562µM* | ? | nt
CCOc1ccc(C(=O)NCC(c2ccc3c(c2)OCO3)N2CCN(c3ccccc3F)CC2)cc1 (stereo not drawn) | 3.8% | nt | nt | nt | nt | nt
Cc1ccc(-n2cccc2/C=C2/C(=N)N3C(=NC2=O)SN=C3S(C)(=O)=O)cc1Cl | -3.6% | -4.0% | 1.8% | 2.7% | 4.7% | 11.9%
Cc1ccc(S(=O)(=O)C(CNC(=O)C(=O)NCCc2ccccc2)c2cccs2)cc1 (stereo not drawn) | -9.0% | nt | nt | nt | nt | nt
Cc1ccc(C(=O)NCCc2cccs2)cc1 | 0.849µM* | 0.316µM* | -15.1% | 0.1µM* | ? | 0.501µM*
CC1=C(C(=O)OC2CCCC2)C(c2cccc(Cl)c2Cl)CC(=O)N1 (stereo not drawn) | 5.2% | nt | nt | nt | nt | 12.1%
O=C(/C=C/c1ccccc1Br)c1ccc2c(c1)OCO2 | 12µM* | 17.4% | nt | 11.4% | 21.0% | nt
NNC(=O)c1cccc(COc2ccc3c(c2)CCC3)c1 | 2.39µM* | 0.224µM* | -17.3% | 0.316µM* | ? | 0.398µM*
CN(C)c1ccc(-c2nc3cc(N)ccc3o2)cc1 | 0.19µM* | 0.316µM* | nt | 0.316µM* | 0.517µM* | nt
O=C(Nc1nnc(-c2ccncc2)s1)C1CCCO1 (stereo not drawn) | -11.4% | 12.8% | -2.1% | 13.9% | 0.7% | ?
COc1ccc(Cl)c2c1[nH]c1nc(SCc3ccccn3)nnc12 | 6.01µM* | 2.82µM* | 11.9% | 1.78µM* | 20.6µM* | 6.31µM*
O=C(C1CC1)N1CCN(c2nc3ccccc3s2)CC1 | 21.3µM* | 2.82µM* | 0.1% | 2.24µM* | ? | ?
Cc1nn(-c2ccc(S(=O)(=O)O)cc2)c(O)c1N=Nc1ccc(-c2ccc(N=Nc3ccc4c(S(=O)(=O)O)cc(S(=O)(=O)O)c(N)c4c3O)c(O)c2)cc1O.[Cu].[Cu] | nt | nt | -24.8%[7.66 µM] | nt | nt | -4.2%[9.22 µM]
CC(NS(=O)(=O)c1ccc2c(c1)CC(C)N2C(=O)C1CC1)c1ccccc1 (stereo not drawn) | -0.4% | 1.4% | nt | -2.5% | -5.1% | nt
